Source: PubChem BioAssay (Tox21)
Where “and” joins values, the source holds several entries; their conditions need not be identical. Identical values can stand only once. Results filed as inconclusive are left out. A call without a number means that no potency is given here. A structure can be active in one record and inactive in another. Calls of active or inactive are those of the source. The call rests on the fitted dose curve. Positions of bridges follow the written chain, without caps; N, C: chain ends. Non-standard residues stand in square brackets, D forms with d. Residues, ends and D or L forms follow the SMILES beside them. hArg = N=C(N)NCCCC[C@H](N)C(=O)O; Mpa = O=C(O)CCS

What was measured:
[1] = target: Acetylcholinesterase (Homo sapiens) (UniProt P22303); experiment: Acetylcholinesterase (AChE) small molecule antagonists: colormetric cell-based qHTS assay (AID 1347395); further: nearly all actives have a fitted effect of over 30% in size; further: potency means the concentration at half of the fitted maximal effect
Acetylcholinesterase (Homo sapiens), sequence (P22303 whole entry, looked up): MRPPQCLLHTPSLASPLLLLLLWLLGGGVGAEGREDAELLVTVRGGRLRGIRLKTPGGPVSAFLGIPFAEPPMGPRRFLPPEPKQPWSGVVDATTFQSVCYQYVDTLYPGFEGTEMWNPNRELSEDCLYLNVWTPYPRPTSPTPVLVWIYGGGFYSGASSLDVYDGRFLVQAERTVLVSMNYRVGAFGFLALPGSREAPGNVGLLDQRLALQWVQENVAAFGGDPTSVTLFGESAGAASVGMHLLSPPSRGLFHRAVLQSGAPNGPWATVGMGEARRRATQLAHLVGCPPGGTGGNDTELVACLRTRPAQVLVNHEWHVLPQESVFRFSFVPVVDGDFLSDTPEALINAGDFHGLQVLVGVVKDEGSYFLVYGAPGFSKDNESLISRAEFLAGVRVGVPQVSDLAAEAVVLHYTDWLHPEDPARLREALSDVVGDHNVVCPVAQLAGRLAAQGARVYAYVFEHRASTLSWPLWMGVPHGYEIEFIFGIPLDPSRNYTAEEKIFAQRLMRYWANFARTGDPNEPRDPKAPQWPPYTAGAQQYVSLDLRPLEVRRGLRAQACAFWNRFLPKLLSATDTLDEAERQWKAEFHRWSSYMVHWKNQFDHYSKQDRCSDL
Summary of the method: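 SH-SY5Y cells, plated overnight at 37 C, were exposed to compounds for 30 min at 37 C and 5% CO2. Acetylthiocholine plus DTNB was then added, and thiocholine from endogenous AChE was quantified colorimetrically after 90 min at 37 C.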

[2] = target: Acetylcholinesterase (Homo sapiens) (UniProt P22303); experiment: Acetylcholinesterase (AChE) small molecule antagonists: enzyme-based qHTS assay (AID 1347397); settings: Potency: AChE enzyme activity inhibition; outcome: AChE enzyme activity inhibition; further: nearly all actives have a fitted effect of over 55% in size; further: potency means the concentration at half of the fitted maximal effect
Summary of the method: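 Colorimetric DTNB read-out of thiocholine released from acetylthiocholine by recombinant human AChE (50 mU/mL as dispensed). Compounds were preincubated 30 min at RT before substrate/DTNB addition, with a 10 min RT reaction.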

[3] = target: Acetylcholinesterase (Homo sapiens) (UniProt P22303); experiment: Acetylcholinesterase (AChE) small molecule antagonists: fluorescence cell-based qHTS assay (AID 1347398); settings: Potency: AChE activity; outcome: AChE activity; further: nearly all actives have a fitted effect of over 50% in size; further: potency means the concentration at half of the fitted maximal effect
Summary of the method: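 SH-SY5Y, 2,000 cells/well, attached overnight; cmpd 30 min 37 C; acetylthiocholine/Thiolite Green cocktail 40 min RT; fluorescence Ex/Em 490/520 nm.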

[4] = target: Acetylcholinesterase (Homo sapiens) (UniProt P22303); experiment: Acetylcholinesterase (AChE) small molecule antagonists: enzyme-based qHTS assay with human liver microsomes (AID 1347399); settings: Potency: qHTS inhibition; outcome: qHTS inhibition; further: nearly all actives have a fitted effect of over 60% in size
Summary of the method: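 Recombinant human AChE (50 mU/mL in the enzyme mix) and human liver microsomes (0.25 mg/mL final) were preincubated with compound and NADPH (0.25 mg/mL final) for 30 min at 37 C. Acetylthiocholine/DTNB was then added; thiocholine was read colorimetrically after 10 min at room temperature.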

Compound	Potency [1]	Potency [2]	Potency [3]	Potency [4]	activity, negative = inhibition [1]	activity change, negative = inhibition [2]	activity change, negative = inhibition [3]	activity change, negative = inhibition [4]
C=CC(C)(C)O	inactive	inactive	inactive	inactive	–	–	–	–
COC(=O)c1ccc(C=O)cc1	inactive	inactive	inactive	inactive	–	–	–	–
CC1(C)CO[C@@H](CC(=O)O)CN1	inactive	inactive	inactive	inactive	–	–	–	–
CC(=O)O[C@]1(C(C)=O)CC[C@H]2[C@@H]3C=C(Cl)C4=CC(=O)[C@@H]5C[C@@H]5[C@]4(C)[C@H]3CC[C@@]21C	inactive	inactive	inactive	inactive	–	–	–	–
ONc1ccccc1	inactive	inactive	inactive	inactive	–	–	–	–
C=C(C)C(=O)OCCO	inactive	inactive	inactive	inactive	–	–	–	–
C=CC(C)CCCC(C)(C)O (stereo not given)	inactive and 28.3 µM (active)	inactive and 25.2 µM (active)	inactive and 22.4 µM (active)	inactive	–	–	–	–
OCC(O)CS (stereo not given)	inactive	inactive	inactive	inactive	–	–	–	–
C[C@@H]1C[C@H]2O[C@@]3(O[C@@H]2C(C)(C)O)[C@H](O)[C@@]2(C)[C@@H]4CC[C@H]5C(C)(C)[C@@H](O[C@@H]6OC[C@@H](O)[C@H](O)[C@H]6O)CC[C@@]56C[C@@]46CC[C@]2(C)[C@@H]13	inactive	inactive	inactive	inactive	–	–	–	–
CC(CCc1ccc(O)cc1)NCCc1ccc(O)c(O)c1 (stereo not given)	inactive	inactive	inactive	inactive	–	–	–	–
NC(=O)N1c2ccccc2C=Cc2ccccc21	35.4 µM (active) and inactive	inactive	inactive	inactive	–	–	–	–
C[N+]1(CC2COC(c3ccccc3)(c3ccccc3)O2)CCCCC1 (stereo not given)	–	–	–	–	-0.268% [at 23.6 µM] (inactive)	0.437% [at 23.6 µM] (inactive)	-6.49% [at 23.8 µM] (inactive)	4.03% [at 23.6 µM] (inactive)
CCCOC(=O)c1ccc(C(=O)OCCC)nc1	inactive	inactive	inactive	inactive	–	–	–	–
CC(=O)CCC=C(C)C	inactive	inactive	inactive	inactive	–	–	–	–
CCOC(=O)/C=C/C(=O)O	inactive	inactive	inactive	inactive	–	–	–	–
CCC(C)c1ccccc1O (stereo not given)	inactive	inactive	inactive	inactive	–	–	–	–
Cn1c(=O)c2[nH]cnc2n(C)c1=O	inactive	inactive	inactive	inactive	–	–	–	–
COC(=O)CC(=O)C(C)(C)C	inactive	inactive	inactive	inactive	–	–	–	–
OCCN1C[C@H](O)[C@@H](O)[C@H](O)[C@H]1CO	inactive	inactive	inactive	inactive	–	–	–	–
Cc1cn([C@H]2C[C@H](F)[C@@H](CO)O2)c(=O)[nH]c1=O	inactive	inactive	inactive	inactive	–	–	–	–

Compound	Potency [1]	Potency [2]	Potency [3]	Potency [4]	activity, negative = inhibition [1]	activity change, negative = inhibition [2]	activity change, negative = inhibition [3]	activity change, negative = inhibition [4]
NC(=O)[C@@H]1CSSCCC(=O)N[C@@H](CCCCN=C(N)N)C(=O)NCC(=O)N[C@@H](CC(=O)O)C(=O)N[C@@H](Cc2c[nH]c3ccccc23)C(=O)N2CCC[C@H]2C(=O)N1 ([Mpa][hArg]GDWPC-NH2; disulfide 1-7)	inactive	inactive	inactive	inactive	–	–	–	–
CC/C=C/CCO	inactive	inactive	inactive	inactive	–	–	–	–
CC(C)NC(=O)NC(C)C	inactive	inactive	inactive	inactive	–	–	–	–
CC(=O)/C=C/C1=C(C)CCCC1(C)C	35.6 µM (active)	inactive	10.2 µM (active)	inactive	–	–	–	–
COCCOCCOCCOCCOCCO	inactive	inactive	inactive	inactive	–	–	–	–
Nc1ccc(S(=O)(=O)Nc2ccc(Cl)nn2)cc1	inactive	inactive	inactive	inactive	–	–	–	–
CCOC(N)=O	inactive	inactive	inactive	inactive	–	–	–	–
C=C(C)C(=O)OCCNC(C)(C)C	inactive	inactive	inactive	inactive	–	–	–	–
O=C1OC2(c3ccc(O)cc3Oc3cc(O)ccc32)c2ccc(N=C=S)cc21	inactive	inactive	inactive	inactive	–	–	–	–
CSc1nnc(C(C)(C)C)c(=O)[nH]1	inactive	inactive	inactive	inactive	–	–	–	–
O=Cc1c2ccccc2c(Cl)c2ccccc12	inactive	inactive	inactive	inactive	–	–	–	–
Nc1nc(N)nc(-c2ccccc2)n1	inactive	inactive	inactive	inactive	–	–	–	–
CCNC(=S)NCC	inactive	inactive	inactive	inactive	–	–	–	–
CCC(=O)O[C@@H]1C[C@H]2CC[C@]1(C)C2(C)C	inactive	inactive	inactive	inactive	–	–	–	–
O=C1OC2(c3ccccc31)c1cc(Br)c(O)c(Br)c1Oc1c2cc(Br)c(O)c1Br	inactive	inactive	inactive	inactive	–	–	–	–
CC(C)NNC(=O)c1ccncc1	inactive	inactive	inactive	inactive	–	–	–	–
CCCCCCCCCCO	inactive	inactive	inactive	inactive	–	–	–	–
O=C1NC(=O)c2ccccc21	inactive	inactive	inactive	inactive	–	–	–	–
CC[C@H]1OC(=O)[C@H](C)[C@@H](O[C@H]2C[C@@](C)(OC)[C@@H](O)[C@H](C)O2)[C@H](C)[C@@H](O[C@@H]2O[C@H](C)C[C@H](N(C)C)[C@H]2O)[C@](C)(O)C[C@@H](C)CN(C)[C@H](C)[C@@H](O)[C@]1(C)O	inactive	inactive	inactive	inactive	–	–	–	–
Oc1ccc(Sc2ccc(O)cc2)cc1	inactive	inactive	inactive	inactive	–	–	–	–

Compound	Potency [1]	Potency [2]	Potency [3]	Potency [4]	activity, negative = inhibition [1]	activity change, negative = inhibition [2]	activity change, negative = inhibition [3]	activity change, negative = inhibition [4]
Cc1cc(C)cc(OCC2CNC(=O)O2)c1 (stereo not given)	inactive	inactive	inactive	inactive	–	–	–	–
O=C(O)c1cc(C(=O)O)cc(S(=O)(=O)O)c1	inactive	inactive	inactive	inactive	–	–	–	–
CCc1cnc(C(=O)O)c(C(=O)O)c1	inactive	inactive	inactive	inactive	–	–	–	–
CCCCCC[C@@H](O)C/C=C\CCCCCCCC(=O)OC	inactive	inactive	inactive	inactive	–	–	–	–
CO/N=C(/C(=O)N[C@@H]1C(=O)N2C(C(=O)[O-])=C(C[n+]3ccn4ncccc43)CS[C@H]12)c1nsc(N)n1	inactive	inactive	inactive	inactive	–	–	–	–
Cc1cc(=O)oc2cc(O)cc(O)c12	inactive	inactive	inactive	inactive	–	–	–	–
CC1=C(C=O)C(C)(C)CC=C1	inactive	inactive	inactive	inactive	–	–	–	–
O=NN(CCCl)C(=O)NCCCl	inactive	inactive	inactive	inactive	–	–	–	–
CCN(Cc1cccc(S(=O)(=O)O)c1)c1ccccc1	inactive	inactive	inactive	inactive	–	–	–	–
C[Si]1(C)O[Si](C)(C)O[Si](C)(C)O[Si](C)(C)O[Si](C)(C)O1	inactive	inactive	inactive	inactive	–	–	–	–
CCCCC(CC)COP(=O)(OCC(CC)CCCC)OCC(CC)CCCC (stereo not given)	inactive	inactive	inactive	inactive	–	–	–	–
O=C1c2ccccc2C(=O)C1c1nc2ccccc2c(Br)c1O	inactive	inactive	inactive	inactive	–	–	–	–
CCCc1nc2c(C)cc(-c3nc4ccccc4n3C)cc2n1Cc1ccc(-c2ccccc2C(=O)O)cc1	inactive	inactive	inactive	inactive	–	–	–	–
CC/C=C\CCOC(C)OCC (stereo not given)	inactive	inactive	inactive	inactive	–	–	–	–
CCC/C=C(\C=O)CC	inactive	inactive	inactive	inactive	–	–	–	–
C[C@H](CCC(=O)O)[C@H]1CC[C@H]2[C@@H]3[C@H](O)C[C@@H]4C[C@H](O)CC[C@]4(C)[C@H]3CC[C@]12C	inactive	inactive	inactive	inactive	–	–	–	–
CNc1c2c(nn1C)CCCC2	inactive	inactive	inactive	inactive	–	–	–	–
COc1cc2ncnc(Nc3cccc(Cl)c3)c2cc1OC	–	–	–	–	5.54% [at 23.6 µM] (inactive)	-0.138% [at 23.6 µM] (inactive)	1.23% [at 23.8 µM] (inactive)	1.05% [at 23.6 µM] (inactive)
O=[N+]([O-])c1ccccc1CCO	inactive	inactive	inactive	inactive	–	–	–	–
Cc1cc(C)c(N)c(Cl)c1	inactive	inactive	inactive	inactive	–	–	–	–
